# Measurements from PubChem BioAssay (EPA / NIEHS).
# Results filed as inconclusive are left out. Some compounds were tested as several samples or in several runs, with calls that do not always agree. Activity calls are given as the source filed them. The calls were made as follows, unless noted: active = hit-call score of the fitted dose curve at least 0.9, where 1 is the maximum; inconclusive = response in the unintended direction; inactive = score below 0.9.
# Tested on: turtle Thyroid Hormone Receptor, alpha (TRa), gene 101949057
# Assay: ATG_trTRa_XSP2: Attagene TRANS-FACTORIAL Multi-Species (XSP1) HepG2 Assay for turtle Thyroid Hormone Receptor, alpha (TRa) (AID 2283834);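 also: hits raise reporter mRNA over the DMSO baseline so AC50 marks activators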
# Method in brief: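 Transfection of HepG2 with multiple reporter transcription units, then chemical dosing for 24 h. Total RNA was reverse-transcribed, reporter sequences PCR-amplified and FAM-labelled, then sized by capillary electrophoresis. DMSO served as baseline.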
row,SMILES,outcome
1,CC(C)(C)c1ccc(O)cc1,inactive
2,O=S(=O)(c1ccc(O)cc1)c1ccc(O)cc1,inactive
3,c1ccc2c(c1)Nc1ccccc1S2,inactive
4,O=P(Oc1ccccc1)(Oc1ccccc1)Oc1ccccc1,inactive

# Tested on: not listed separately
# Assay: ATG_M_61_XSP2: Attagene TRANS-FACTORIAL Multi-Species (XSP2) HepG2 Assay for M61 Transcription Factor (Internal Marker) (AID 2283835; active = hit-call score of the fitted dose curve at least 0.9, where 1 is the maximum; inactive = score below 0.9;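 also: active means a rise in signal above the DMSO baseline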)
# Method in brief: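 Internal background marker, read as RT-PCR/capillary-electrophoresis reporter mRNA 24 h post-dose in transiently transfected HepG2 cells. Androgen receptor stimulated with 3 nM 6-alpha-fluorotestosterone plus 1.5 nM norgestrel; gain of signal versus DMSO analysed.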
row,SMILES,outcome
1,CCCCc1ccc(O)cc1,inactive
2,CC(C)(C)c1ccc(O)cc1,inactive
3,O=S(=O)(c1ccc(O)cc1)c1ccc(O)cc1,inactive
4,c1ccc2c(c1)Nc1ccccc1S2,inactive
5,O=P(Oc1ccccc1)(Oc1ccccc1)Oc1ccccc1,inactive

# Target: zebrafish Thyroid Hormone Receptor beta (TRb), thrb (gene 30607) (UniProt Q9PVE4)
# Sequence (Q9PVE4 whole entry, looked up): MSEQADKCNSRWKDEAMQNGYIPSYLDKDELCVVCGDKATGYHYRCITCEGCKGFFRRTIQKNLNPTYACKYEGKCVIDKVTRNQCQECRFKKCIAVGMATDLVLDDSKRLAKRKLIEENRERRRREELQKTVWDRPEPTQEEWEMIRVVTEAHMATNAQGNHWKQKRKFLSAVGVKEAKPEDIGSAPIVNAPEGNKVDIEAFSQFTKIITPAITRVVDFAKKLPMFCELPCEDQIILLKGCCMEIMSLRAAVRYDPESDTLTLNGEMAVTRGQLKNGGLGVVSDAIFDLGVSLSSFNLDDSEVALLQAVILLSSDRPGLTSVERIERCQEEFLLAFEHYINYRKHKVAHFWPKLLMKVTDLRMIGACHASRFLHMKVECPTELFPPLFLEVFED
# Assay: ATG_zfTRb_XSP2: Attagene TRANS-FACTORIAL Multi-Species (XSP1) HepG2 Assay for zebrafish Thyroid Hormone Receptor beta (TRb) (AID 2283836)
# Method in brief: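 Multiplexed trans-activation in HepG2 cells, 24 h treatment, with reporter mRNA read by RT-PCR and capillary electrophoresis. Gain-of-signal against DMSO.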
row,SMILES,outcome
1,CCCCc1ccc(O)cc1,inactive
2,CC(C)(C)c1ccc(O)cc1,inactive
3,O=S(=O)(c1ccc(O)cc1)c1ccc(O)cc1,inactive
4,CCC(C)(C)c1ccc(O)cc1,inactive
5,c1ccc2c(c1)Nc1ccccc1S2,inactive
6,O=P(Oc1ccccc1)(Oc1ccccc1)Oc1ccccc1,inactive

# Tested on: not listed separately
# Assay: ATG_XTT_Cytotoxicity_XSP2: Cytotoxicity Assessment in the Attagene TRANS-FACTORIAL Multi-Species (XSP2) HepG2 Assay (AID 2283837)
# Method in brief: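 XTT-based cell number read-out in human HepG2 liver cells carrying transfected reporter units, measured 24 h after chemical dosing. Activity is signal loss versus DMSO baseline.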
row,SMILES,outcome
1,CCCCc1ccc(O)cc1,inactive
2,O=S(=O)(c1ccc(O)cc1)c1ccc(O)cc1,inactive
3,CCC(C)(C)c1ccc(O)cc1,inactive
4,c1ccc2c(c1)Nc1ccccc1S2,inactive

# Target: human Thyroid hormone Receptor alpha (TRa), THRA (gene 7067) (UniProt P10827)
# Sequence (P10827 whole entry, looked up): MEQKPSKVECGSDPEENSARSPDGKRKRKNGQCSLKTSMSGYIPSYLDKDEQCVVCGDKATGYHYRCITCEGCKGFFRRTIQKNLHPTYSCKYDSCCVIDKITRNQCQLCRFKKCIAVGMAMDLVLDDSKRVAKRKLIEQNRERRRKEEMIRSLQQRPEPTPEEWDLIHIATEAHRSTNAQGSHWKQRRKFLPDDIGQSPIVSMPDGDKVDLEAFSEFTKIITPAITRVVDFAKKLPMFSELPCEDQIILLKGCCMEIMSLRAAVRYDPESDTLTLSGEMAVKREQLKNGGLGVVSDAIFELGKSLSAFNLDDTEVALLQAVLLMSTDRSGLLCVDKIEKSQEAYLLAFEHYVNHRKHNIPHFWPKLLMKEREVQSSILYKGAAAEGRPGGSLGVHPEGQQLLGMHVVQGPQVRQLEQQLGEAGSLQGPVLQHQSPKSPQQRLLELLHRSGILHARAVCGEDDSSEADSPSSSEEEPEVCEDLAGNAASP
# Assay: ATG_hTRa_XSP2: Attagene TRANS-FACTORIAL Multi-Species (XSP2) HepG2 Assay for human Thyroid hormone Receptor alpha (TRa) (AID 2283838)
# Method in brief: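 Gain-of-signal in reporter mRNA, relative to DMSO, after 24 h dosing of transfected HepG2; quantitation by RT-PCR fragment analysis on capillary electrophoresis.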
row,SMILES,outcome
1,CCCCc1ccc(O)cc1,inactive
2,O=S(=O)(c1ccc(O)cc1)c1ccc(O)cc1,inactive
3,c1ccc2c(c1)Nc1ccccc1S2,inactive

# Target: frog Thyroid hormone Receptor alpha (TRa), thra-a (gene 397942) (UniProt P15204)
# Sequence (P15204 whole entry, looked up): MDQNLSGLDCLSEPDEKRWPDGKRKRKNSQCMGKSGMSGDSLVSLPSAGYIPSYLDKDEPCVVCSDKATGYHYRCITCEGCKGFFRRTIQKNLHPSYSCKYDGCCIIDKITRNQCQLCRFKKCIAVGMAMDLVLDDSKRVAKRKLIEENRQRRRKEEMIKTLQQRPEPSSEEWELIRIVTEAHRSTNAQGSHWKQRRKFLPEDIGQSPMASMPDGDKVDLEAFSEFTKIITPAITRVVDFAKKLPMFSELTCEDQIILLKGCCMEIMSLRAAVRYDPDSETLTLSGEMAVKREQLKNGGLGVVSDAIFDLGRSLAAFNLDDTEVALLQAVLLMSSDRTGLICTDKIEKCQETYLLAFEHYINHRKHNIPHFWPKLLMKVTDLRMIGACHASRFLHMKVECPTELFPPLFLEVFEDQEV
# Assay: ATG_frTRa_XSP2: Attagene TRANS-FACTORIAL Multi-Species (XSP2) HepG2 Assay for frog Thyroid hormone Receptor alpha (TRa) (AID 2283839);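 as to AC50: AC50 reflects induction of frog TRa-driven reporter mRNA above DMSO baseline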
# Method in brief: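 Transfect HepG2 with multiple reporter units (GAL4-UAS), dose chemical, incubate 24 h. Isolate RNA, reverse-transcribe, PCR-amplify reporter, label with 6-FAM by primer extension, digest with HpaI, run capillary electrophoresis; induction scored against DMSO.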
SMILES,outcome,AC50
CC(C)(C)c1ccc(O)cc1,inactive,
O=S(=O)(c1ccc(O)cc1)c1ccc(O)cc1,,100 µM (active)
CCC(C)(C)c1ccc(O)cc1,inactive,
c1ccc2c(c1)Nc1ccccc1S2,inactive,

# Target: human Thyroid hormone Receptor beta (TRb), THRB (gene 7068) (UniProt P10828)
# Sequence (P10828 whole entry, looked up): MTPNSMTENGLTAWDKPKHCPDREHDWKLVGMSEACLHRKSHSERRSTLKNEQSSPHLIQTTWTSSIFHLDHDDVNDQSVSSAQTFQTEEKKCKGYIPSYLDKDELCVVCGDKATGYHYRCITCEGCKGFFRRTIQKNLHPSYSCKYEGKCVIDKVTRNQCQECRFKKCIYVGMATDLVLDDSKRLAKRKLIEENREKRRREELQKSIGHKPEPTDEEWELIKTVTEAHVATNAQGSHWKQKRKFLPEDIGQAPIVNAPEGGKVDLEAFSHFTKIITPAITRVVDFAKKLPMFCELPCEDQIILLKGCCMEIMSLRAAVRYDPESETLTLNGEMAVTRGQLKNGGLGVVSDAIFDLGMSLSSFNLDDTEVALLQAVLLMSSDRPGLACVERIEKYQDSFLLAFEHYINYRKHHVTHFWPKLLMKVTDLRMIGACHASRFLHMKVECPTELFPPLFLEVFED
# Assay: ATG_hTRb_XSP2: Attagene TRANS-FACTORIAL Multi-Species (XSP2) HepG2 Assay for human Thyroid hormone Receptor beta (TRb) (AID 2283840);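 also: actives raise reporter mRNA so potency reflects agonist-like gain of signal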
# Experimental: ATG_XSP2_multi-species_TRANS is a cell-based, multiplexed assay created by modifying the existing Attagene TRANS-FACTORIAL system to include a panel of nuclear receptors from some or all the following species: human (Homo sapiens), mouse (Mus musculus), frog (Xenopus laevis), zebrafish (Danio rerio), chicken (Gallus gallus), and turtle (Chrysemys picta). The ECOTOX-FACTORIAL format uses HepG2, a human liver cell line, with measurements taken at 24 hours after chemical dosing in a 24-well plate. Xsp2 included 3 nM 6-alpha-fluorotestosterone and 1.5 nM norgestrel to stimulate the androgen receptor.ATG_hTRb_XSP2 is one of 29 assay components measured or calculated from the ATG_XSP2_multi-species_TRANS assay. It is designed to make measurements of mRNA induction, a form of inducible reporter, as detected with fluorescence intensity signals by Reverse transcription polymerase chain reaction (RT-PCR) and Capillary electrophoresis technology.The assay endpoint ATG_hTRb_XSP2 was analyzed in the positive analysis fitting direction relative to DMSO as the negative control and baseline of activity. Using a type of inducible reporter, measures of mRNA for gain-of-signal activity can be used to understand the reporter gene at the transcription factor-level as they relate to the gene TR. Furthermore, this assay endpoint can be referred to as a primary readout, because this assay has produced multiple assay endpoints where this one serves a reporter gene function. To generalize the intended target to other relatable targets, this assay endpoint is annotated to the nuclear receptor intended target family, where the subfamily is non-steroidal.
# Human liver HepG2 cells are transiently transfected with multiple reporter transcription units (MRTUs) in 6-well plates using FuGene 6 reagent (Roche; 3 ml FuGene/1 mg DNA). The MRTU constructs are regulated by a cis-regulating element (promoter). […] A major difference between the CIS and TRANS system is that in CIS activities of endogenous TFs are measured, whereas the TRANS assay evaluates changes in activities of exogenous, chimeric NR-Gal4 proteins. […] At the end of 24 hour incubation, total RNA was isolated using TriZol reagent (Invitrogen). The isolated RNA is then reverse-transcribed using oligo(dT) primer and Mo-MLV reverse transcriptase (Invitrogen) with DNAse I (Ambion) treatment for 30 min. The one-tenth of the produced cDNA was amplified by PCR using Taq DNA polymerase (Invitrogen) and two reporter sequence-specific primers. The PCR products were fluorescently labeled by primer extension with 6-arboxyfluorescein (6-FAM) 5'-labeled reporter sequence-specific primer (2 min at 95 C, 20 s at 68 C and 10 min at 72 C) and these products were digested with 5U of HpaI (New England Biolabs) for 2h at 37 C. The fragments were purified using Qiaquick PCR columns (Qiagen), analyzed on an ABI 3130xL genetic analyzer (Applied Biosystems) with peak positions identified by using a set of X-rhodamine (ROX)-labeled MapMarker1000 molecular weight standards (BioVentures). The raw capillary electrophoresis data was processed using Attagraph software (Attagene).
SMILES,AC50,outcome
CCCCc1ccc(O)cc1,31 µM (active),inactive
O=S(=O)(c1ccc(O)cc1)c1ccc(O)cc1,,inactive
CCC(C)(C)c1ccc(O)cc1,,inactive
c1ccc2c(c1)Nc1ccccc1S2,,inactive

# Tested on: Sodium/Iodide Symporter (NIS), SLC5A5 (gene 6528)
# Assay: CPHEA_Stoker_NIS_Inhibition_RAIU: CPHEA's Radioactive Iodide Uptake (RAIU) Assay for Sodium/Iodide Symporter (NIS) Inhibition, Stoker and Laws Labs (AID 2283841)
# Method in brief: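 Test chemicals, six concentrations from 0.001 to 100uM in 0.5% DMSO, were co-incubated with carrier-free 125I (final 329pM) on hNIS-HEK293T-EPA monolayers in pH 7.4 HEPES-buffered HBSS. Plates stood 2 hours at room temperature, then were washed cold and counted.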
SMILES,AC50,outcome
CO/N=C(/C(=O)OC)c1ccccc1COc1ccccc1C,7.83 µM (active),
OCC(F)(F)OC(F)(F)C(F)(F)OC(F)(F)C(F)(F)OC(F)(F)F,,inactive
O=S(=O)(F)C(F)(F)C(F)(F)C(F)(F)C(F)(F)C(F)(F)C(F)(F)C(F)(F)C(F)(F)F,,inactive
ClC1=C(Cl)C2(Cl)C3C(Cl)C(Cl)CC3C1(Cl)C2(Cl)Cl (stereo not drawn),,inactive
OCC(F)(F)OC(F)(F)C(F)(F)OC(F)(F)C(F)(F)OC(F)(F)CO,,inactive
COC(=O)C(F)(F)C(F)(F)OC(F)(C(F)(F)F)C(F)(F)OC(F)=C(F)F (stereo not drawn),,inactive
CCCCc1ccc(O)cc1,,inactive
CC(C)(C)c1ccc(O)cc1,,inactive
CC(C)(C)N(NC(=O)c1ccc(Cl)cc1)C(=O)c1ccccc1,,inactive
c1ccc2c(c1)sc1ccccc12,,inactive
O=c1ssc(Cl)c1Cl,9.92 µM (active),
CCOP(=S)(OCC)SCSCC,,inactive
CCOP(=S)(Oc1ccc([N+](=O)[O-])cc1)c1ccccc1 (stereo not drawn),,inactive
O=P(OCC(Br)CBr)(OCC(Br)CBr)OCC(Br)CBr (stereo not drawn),,inactive
O=NN1CCCC1,,inactive
O=P(Oc1ccccc1)(Oc1ccccc1)Oc1ccccc1,50 µM (active),
CCCCC(CC)COP(=O)(Oc1ccccc1)Oc1ccccc1 (stereo not drawn),,inactive
